# Laboratory results taken from PubChem BioAssay (Tox21).
# Unmarked numbers belong to inactive results. Inconclusive results are not listed. Entries that show only a call come without a potency. The source made the active and inactive calls. Calls come from the whole dose curve; as a rule, active = well fitted curve in the direction sought with a large enough effect in the repeat runs; inconclusive = weak or mixed curves; inactive = no such curve, though single readings can be large; an effect the other way counts as inactive or inconclusive.
# Columns and labels:
# [1] = qHTS RealTime-Glo MT Cell Viability Assay in HEK293 cells - 16 hour (AID 1224872); note: nearly all actives have a fitted effect of over 50% in size; note: potency is the fitted concentration of half-maximal effect
# How it was run: (§1)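 Reads taken at 0, 8, 16, 24, 32 and 40 h from the same wells. HEK293 cells (600/well) carried RealTime-Glo reagents from seeding, with compound added after a 5 h settle at 37 C.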
# [2] = qHTS RealTime-Glo MT Cell Viability Assay in HepG2 cells - 8 hour (AID 1224873); note: nearly all actives have a fitted effect of over 55% in size
# How it was run: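 Real-time viability: cells seeded at 600 per well together with NanoLuc and cell-permeant prosubstrate, compounds added after 5 h incubation. Luminescence tracked at 0, 8, 16, 24, 32 and 40 h of exposure.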
# [3] = qHTS RealTime-Glo MT Cell Viability Assay in HEK293 cells - 40 hour (AID 1224874); details: RealTime-Glo luminescence; max response: stronger effect = lower value; note: nearly all actives have a fitted effect of over 50% in size; note: potency is the fitted concentration of half-maximal effect
# How it was run: (§2)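 qHTS format; HEK293 cells with NanoLuc/prosubstrate reagent, 37 C/5% CO2 for 5 h pre-dosing; compounds 23 nL in DMSO; luminescence at each time point reflects viable cells.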
# [4] = A CellTox Green Cytotoxicity Assay to monitor cytotoxicity in HepG2 cells - 16 hour (AID 1224876); note: nearly all actives have a fitted effect of over 45% in size
# How it was run: (§3)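 Continuous culture of HepG2 cells with a membrane-impermeant DNA dye; rising fluorescence marks dead cells. Compound exposure lasted up to 40 h at 37 C, with reads every 8 h from 0 h.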
# [5] = qHTS RealTime-Glo MT Cell Viability Assay in HepG2 cells - 32 hour (AID 1224877); note: nearly all actives have a fitted effect of over 55% in size
# How it was run: (§4)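 HepG2 suspension premixed with RealTime-Glo reagents is plated at 600 cells per well and left 5 h at 37 C/5% CO2. Compounds in DMSO then go in, and bioluminescence reflecting viable cell number is recorded over 40 h.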
# [6] = A CellTox Green Cytotoxicity Assay to monitor cytotoxicity in HepG2 cells - 24 hour (AID 1224878); note: nearly all actives have a fitted effect of over 45% in size
# How it was run: as §3
# [7] = qHTS RealTime-Glo MT Cell Viability Assay in HEK293 cells - 0 hour (AID 1224880); note: top concentration of the series differs between compounds; nearly all actives have a fitted effect of over 45% in size
# How it was run: as §2
# [8] = A CellTox Green Cytotoxicity Assay to monitor cytotoxicity in HepG2 cells - 0 hour (AID 1224882); note: nearly all actives have a fitted effect of over 35% in size
# How it was run: as §3
# [9] = A CellTox Green Cytotoxicity Assay to monitor cytotoxicity in HEK293 cells - 8 hour (AID 1224884); note: nearly all actives have a fitted effect of over 35% in size
# How it was run: (§5)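 Each value comes from one timepoint of a single continuous run in which HEK293 cells with CellTox Green were exposed to compound for up to 40 h at 37 C, dye fluorescence rising with cell death.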
# [10] = qHTS RealTime-Glo MT Cell Viability Assay in HepG2 cells - 16 hour (AID 1224885); note: nearly all actives have a fitted effect of over 50% in size
# How it was run: as §4
# [11] = qHTS RealTime-Glo MT Cell Viability Assay in HEK293 cells - 24 hour (AID 1224886); note: nearly all actives have a fitted effect of over 50% in size; note: potency is the fitted concentration of half-maximal effect
# How it was run: as §1
# [12] = qHTS RealTime-Glo MT Cell Viability Assay in HepG2 cells - 0 hour (AID 1224889); note: nearly all actives have a fitted effect of over 50% in size
# How it was run: as §4
# [13] = A CellTox Green Cytotoxicity Assay to monitor cytotoxicity in HepG2 cells - 40 hour (AID 1224879); note: nearly all actives have a fitted effect of over 40% in size; note: potency is the fitted concentration of half-maximal effect
# How it was run: as §3
# [14] = A CellTox Green Cytotoxicity Assay to monitor cytotoxicity in HepG2 cells - 32 hour (AID 1224883); note: nearly all actives have a fitted effect of over 50% in size; note: potency is the fitted concentration of half-maximal effect
# How it was run: as §3
# [15] = qHTS RealTime-Glo MT Cell Viability Assay in HEK293 cells - 8 hour (AID 1224887); note: nearly all actives have a fitted effect of over 50% in size; note: potency is the fitted concentration of half-maximal effect
# How it was run: as §2
# [16] = A CellTox Green Cytotoxicity Assay to monitor cytotoxicity in HEK293 cells - 16 hour (AID 1224888); note: nearly all actives have a fitted effect of over 35% in size
# How it was run: as §5
# [17] = A CellTox Green Cytotoxicity Assay to monitor cytotoxicity in HepG2 cells - 8 hour (AID 1224890); note: nearly all actives have a fitted effect of over 45% in size
# How it was run: as §3
# [18] = A CellTox Green Cytotoxicity Assay to monitor cytotoxicity in HEK293 cells - 40 hour (AID 1224871); note: nearly all actives have a fitted effect of over 45% in size
# How it was run: as §5
# [19] = A CellTox Green Cytotoxicity Assay to monitor cytotoxicity in HEK293 cells - 24 hour (AID 1224875)
# How it was run: as §5
# [20] = A CellTox Green Cytotoxicity Assay to monitor cytotoxicity in HEK293 cells - 32 hour (AID 1224881); note: nearly all actives have a fitted effect of over 40% in size
# How it was run: as §5
smiles,measurement,setting,value
O=[N+]([O-])C(Br)Br,Potency,[1],55 µM (active)
same,Potency,[2],inactive
same,Potency,[3],55 µM (active)
same,Potency,[4],inactive
same,Potency,[5],inactive
same,Potency,[6],inactive
same,Potency,[7],inactive
same,Potency,[8],inactive
same,Potency,[9],inactive
same,Potency,[10],inactive
same,Potency,[11],55 µM (active)
same,Potency,[12],inactive
C[C@]12CC[C@H]3[C@@H](CCC4=CC(=O)CC[C@@H]43)[C@@H]1CC[C@@H]2OC(=O)CCc1ccco1,Potency,[1],inactive
same,Potency,[2],inactive
same,max response,[3],-8.1%
same,Potency,[4],inactive
same,Potency,[6],inactive
same,Potency,[13],inactive
same,Potency,[7],inactive
same,Potency,[8],inactive
same,Potency,[14],inactive
same,Potency,[9],inactive
same,Potency,[10],inactive
same,Potency,[11],inactive
same,Potency,[15],inactive
same,Potency,[16],inactive
same,Potency,[12],inactive
same,Potency,[17],inactive
CN1CCc2cc(Cl)c(O)cc2[C@H]2c3ccccc3CC[C@@H]21,Potency,[18],inactive
same,Potency,[2],inactive
same,Potency,[19],inactive
same,Potency,[4],inactive
same,Potency,[5],inactive
same,Potency,[6],inactive
same,Potency,[13],inactive
same,Potency,[7],inactive
same,Potency,[20],inactive
same,Potency,[8],inactive
same,Potency,[14],inactive
same,Potency,[10],inactive
same,Potency,[15],inactive
same,Potency,[16],inactive
same,Potency,[12],inactive
same,Potency,[17],inactive
Nc1ccc(N=Nc2ccccc2)cc1,Potency,[18],inactive
same,Potency,[19],inactive
same,Potency,[4],inactive
same,Potency,[5],inactive
same,Potency,[6],inactive
same,Potency,[7],inactive
same,Potency,[20],inactive
same,Potency,[8],inactive
same,Potency,[9],inactive
same,Potency,[16],inactive
same,Potency,[12],inactive
same,Potency,[17],inactive
C#CCC1=C(C)C(OC(=O)C2C(C=C(C)C)C2(C)C)CC1=O (stereo not given),Potency,[18],inactive
same,Potency,[19],inactive
same,Potency,[4],inactive
same,Potency,[5],inactive
same,Potency,[6],inactive
same,Potency,[13],inactive
same,Potency,[7],inactive
same,Potency,[20],inactive
same,Potency,[8],inactive
same,Potency,[14],inactive
same,Potency,[9],inactive
same,Potency,[10],inactive
same,Potency,[16],inactive
same,Potency,[12],inactive
same,Potency,[17],inactive
c1ccc(Nc2ccc(Nc3ccccc3)cc2)cc1,Potency,[1],19.4 µM (active)
same,Potency,[3],19.4 µM (active)
same,Potency,[4],inactive
same,Potency,[5],inactive
same,Potency,[6],inactive
same,Potency,[13],inactive
same,Potency,[8],inactive
same,Potency,[14],inactive
same,Potency,[10],inactive
same,Potency,[11],21.8 µM (active)
same,Potency,[15],15.4 µM (active)
same,Potency,[12],inactive
same,Potency,[17],inactive
CC(C)C(Nc1ccc(C(F)(F)F)cc1Cl)C(=O)OC(C#N)c1cccc(Oc2ccccc2)c1 (stereo not given),Potency,[18],inactive
same,max response,[3],-20.4%
same,Potency,[19],inactive
same,Potency,[4],inactive
same,Potency,[5],inactive
same,Potency,[6],inactive
same,Potency,[13],inactive
same,Potency,[20],inactive
same,Potency,[8],inactive
same,Potency,[14],inactive
same,Potency,[9],inactive
same,Potency,[10],inactive
same,Potency,[11],inactive
same,Potency,[16],inactive
same,Potency,[12],inactive
same,Potency,[17],inactive
C=CCOC(=O)c1ccccc1N,Potency,[1],inactive
same,Potency,[2],inactive
same,max response,[3],-17.8%
same,Potency,[4],inactive
same,Potency,[5],inactive
same,Potency,[6],inactive
same,Potency,[13],inactive
same,Potency,[8],inactive
same,Potency,[14],inactive
same,Potency,[10],inactive
same,Potency,[11],inactive
same,Potency,[16],inactive
same,Potency,[12],inactive
same,Potency,[17],inactive
CC(C)=CCN1CC[C@@]2(C)c3cc(O)ccc3C[C@@H]1[C@@H]2C,Potency,[18],inactive
same,Potency,[19],inactive
same,Potency,[4],inactive
same,Potency,[5],inactive
same,Potency,[6],inactive
same,Potency,[20],inactive
same,Potency,[8],inactive
same,Potency,[14],inactive
same,Potency,[9],inactive
same,Potency,[10],inactive
same,Potency,[15],inactive
same,Potency,[16],inactive
same,Potency,[12],inactive
Oc1cccc(Cl)c1Cl,Potency,[18],inactive
same,Potency,[2],inactive
same,Potency,[19],inactive
same,Potency,[4],inactive
same,Potency,[5],inactive
same,Potency,[6],inactive
same,Potency,[20],inactive
same,Potency,[8],inactive
same,Potency,[14],inactive
same,Potency,[10],inactive
same,Potency,[15],inactive
same,Potency,[16],inactive
same,Potency,[12],inactive
CCO/N=C(\CC)C1=C(O)CC(c2c(C)cc(C)cc2C)CC1=O (stereo not given),Potency,[18],inactive
same,Potency,[2],inactive
same,Potency,[19],inactive
same,Potency,[5],inactive
same,Potency,[20],inactive
same,Potency,[8],inactive
same,Potency,[9],inactive
same,Potency,[10],inactive
same,Potency,[16],inactive
CN(C)c1ccc(N)cc1,Potency,[1],42.6 µM (active)
same,Potency,[3],47.8 µM (active)
same,Potency,[19],inactive
same,Potency,[4],inactive
same,Potency,[5],inactive
same,Potency,[6],inactive
same,Potency,[13],inactive
same,Potency,[7],inactive
same,Potency,[8],inactive
same,Potency,[14],inactive
same,Potency,[9],inactive
same,Potency,[11],42.6 µM (active)
same,Potency,[15],24 µM (active)
same,Potency,[16],inactive
same,Potency,[12],inactive
CCOP(=S)(NC(C)C)Oc1ccccc1C(=O)OC(C)C (stereo not given),Potency,[18],inactive
same,Potency,[3],43.6 µM (active)
same,Potency,[19],inactive
same,Potency,[4],inactive
same,Potency,[6],inactive
same,Potency,[13],38.9 µM (active)
same,Potency,[20],inactive
same,Potency,[8],inactive
same,Potency,[14],inactive
same,Potency,[16],inactive
same,Potency,[12],inactive
same,Potency,[17],inactive
CCNc1nc(NC(C)C(C)C)nc(SC)n1 (stereo not given),Potency,[18],inactive
same,Potency,[2],inactive
same,Potency,[19],inactive
same,Potency,[4],inactive
same,Potency,[5],inactive
same,Potency,[6],inactive
same,Potency,[7],inactive
same,Potency,[20],inactive
same,Potency,[8],inactive
same,Potency,[14],inactive
same,Potency,[10],inactive
same,Potency,[11],inactive
same,Potency,[15],inactive
same,Potency,[16],inactive
same,Potency,[12],inactive
CC1(C)[C@H](/C=C2\CCSC2=O)[C@@H]1C(=O)OCc1coc(Cc2ccccc2)c1,Potency,[18],inactive
same,Potency,[19],inactive
same,Potency,[4],inactive
same,Potency,[6],inactive
same,Potency,[13],inactive
same,Potency,[20],inactive
same,Potency,[8],inactive
same,Potency,[14],inactive
same,Potency,[9],inactive
same,Potency,[15],38.9 µM (active)
same,Potency,[16],inactive
same,Potency,[12],inactive
same,Potency,[17],inactive
CC1=C2C[C@H]3[C@@H](CC=C4C[C@@H](O)CC[C@@]43C)[C@@H]2CC[C@]12O[C@@H]1C[C@H](C)CN[C@H]1[C@H]2C,Potency,[2],inactive
same,Potency,[3],16.9 µM (active)
same,Potency,[5],inactive
same,Potency,[7],inactive
same,Potency,[8],inactive
same,Potency,[14],26.8 µM (active)
same,Potency,[9],inactive
same,Potency,[10],inactive
same,Potency,[11],16.9 µM (active)
same,Potency,[16],inactive
same,Potency,[17],inactive
